# Results published in PMC7862700, “An all-to-all approach to the identification of sequence-specific readers for epigenetic DNA modifications on cytosine”.
# Key:
# Test in all cases: DAPPL (digital affinity profiling via proximity ligation, sequencing); 10 mM Tris-HCl pH 7.5, 50 mM NaCl, 1 mM DTT, 4% glycerol, room temperature, 30 min; GST-TFs on glutathione beads, 16-mer random dsDNA library, 0.1% formaldehyde crosslink after washing; high values mean tight binding
# [1] = target: HSF1 (Homo sapiens, UniProt Q00613 1-529); details: protein: recombinant; tags: N-terminal GST; chain copies: 3; dsDNA, one strand shown
# Outline: (§1)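 Binding signal is each hexamer's read frequency for a factor divided by its frequency in the tag-only sample. The factors were GST-fused human transcription factors from yeast, captured on glutathione beads, DNA-barcoded and pooled with that sample. Pools were incubated with 200 nmole of a random double-stranded 16-mer DNA library in Tris/NaCl/DTT/glycerol buffer at room temperature for 30 min, then washed, crosslinked with 0.1% formaldehyde, proximity-ligated with BsaI/T4 ligase (1 h, 37 °C), PCR-amplified and sequenced on an Illumina NextSeq500.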
# [2] = target: ELF4 (Homo sapiens, UniProt Q99607 1-663); details: protein: recombinant; tags: N-terminal GST; dsDNA, one strand shown
# Outline: as §1
# [3] = target: T1, ELK4 (Homo sapiens, UniProt P28324-2 1-405); details: protein: recombinant; tags: N-terminal GST; dsDNA, one strand shown
# T1 sequence: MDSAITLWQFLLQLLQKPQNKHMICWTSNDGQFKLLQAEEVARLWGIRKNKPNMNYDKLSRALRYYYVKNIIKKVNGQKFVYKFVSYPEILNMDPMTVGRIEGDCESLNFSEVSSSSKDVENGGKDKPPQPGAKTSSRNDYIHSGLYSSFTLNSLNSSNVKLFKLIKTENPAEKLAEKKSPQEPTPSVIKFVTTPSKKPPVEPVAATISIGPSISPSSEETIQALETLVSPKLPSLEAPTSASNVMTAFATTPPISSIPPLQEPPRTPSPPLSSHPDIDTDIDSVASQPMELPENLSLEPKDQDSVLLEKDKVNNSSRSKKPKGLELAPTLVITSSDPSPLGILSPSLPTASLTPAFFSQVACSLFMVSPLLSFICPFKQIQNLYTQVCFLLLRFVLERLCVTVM
# Outline: as §1
# [4] = target: T2, ETV2 (Homo sapiens, UniProt O00321 1-342); details: protein: recombinant; tags: N-terminal GST; dsDNA, one strand shown
# T2 sequence: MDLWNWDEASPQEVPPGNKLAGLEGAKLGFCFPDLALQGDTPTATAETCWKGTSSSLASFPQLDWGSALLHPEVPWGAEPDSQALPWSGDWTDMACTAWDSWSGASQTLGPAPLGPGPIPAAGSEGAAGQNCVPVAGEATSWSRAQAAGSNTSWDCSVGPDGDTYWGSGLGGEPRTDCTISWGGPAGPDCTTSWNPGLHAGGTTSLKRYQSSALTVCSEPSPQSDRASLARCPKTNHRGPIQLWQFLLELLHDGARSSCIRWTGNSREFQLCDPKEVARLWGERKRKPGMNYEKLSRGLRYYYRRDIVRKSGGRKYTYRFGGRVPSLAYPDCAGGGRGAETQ
# Outline: as §1
# [5] = target: CRX (Homo sapiens, UniProt O43186 1-299); details: protein: recombinant; tags: N-terminal GST; dsDNA, one strand shown
# Outline: as §1
# [6] = target: ETV1 (Homo sapiens, UniProt P50549 1-477); details: protein: recombinant; tags: N-terminal GST; dsDNA, one strand shown
# Outline: as §1
# [7] = target: T3, GABPA (Homo sapiens, UniProt Q06546 1-454); details: protein: recombinant; tags: N-terminal GST; dsDNA, one strand shown
# T3 sequence: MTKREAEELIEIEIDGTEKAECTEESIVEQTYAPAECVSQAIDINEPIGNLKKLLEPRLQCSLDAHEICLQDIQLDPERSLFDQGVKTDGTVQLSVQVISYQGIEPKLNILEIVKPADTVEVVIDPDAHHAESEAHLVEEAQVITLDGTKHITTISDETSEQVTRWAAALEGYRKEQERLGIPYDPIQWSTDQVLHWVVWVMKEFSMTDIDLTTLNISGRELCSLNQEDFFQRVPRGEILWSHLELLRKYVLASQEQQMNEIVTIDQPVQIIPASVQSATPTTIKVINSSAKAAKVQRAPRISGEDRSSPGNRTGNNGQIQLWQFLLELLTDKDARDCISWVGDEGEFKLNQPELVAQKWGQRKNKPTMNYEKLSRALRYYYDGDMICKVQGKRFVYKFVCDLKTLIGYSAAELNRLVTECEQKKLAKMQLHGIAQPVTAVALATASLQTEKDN
# Outline: as §1
# [8] = target: T4, ERF (Homo sapiens, UniProt P50548 1-548); details: protein: recombinant; tags: N-terminal GST; dsDNA, one strand shown
# T4 sequence: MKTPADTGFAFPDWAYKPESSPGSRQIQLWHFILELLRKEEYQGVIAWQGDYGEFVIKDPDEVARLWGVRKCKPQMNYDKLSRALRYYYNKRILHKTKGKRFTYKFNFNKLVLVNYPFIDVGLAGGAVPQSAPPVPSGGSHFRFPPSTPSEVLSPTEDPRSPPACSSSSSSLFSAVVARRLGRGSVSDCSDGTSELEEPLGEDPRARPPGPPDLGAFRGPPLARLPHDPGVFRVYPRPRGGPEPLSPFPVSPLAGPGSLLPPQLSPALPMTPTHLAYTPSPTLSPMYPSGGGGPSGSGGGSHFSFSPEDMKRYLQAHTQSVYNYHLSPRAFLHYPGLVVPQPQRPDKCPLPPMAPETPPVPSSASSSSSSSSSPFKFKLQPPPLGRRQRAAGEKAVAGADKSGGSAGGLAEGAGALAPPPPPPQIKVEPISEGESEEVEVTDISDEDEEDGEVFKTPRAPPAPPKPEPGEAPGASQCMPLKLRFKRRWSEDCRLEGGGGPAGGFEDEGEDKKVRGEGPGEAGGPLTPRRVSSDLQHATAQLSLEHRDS
# Outline: as §1
# [9] = target: T5, ETV7 (Homo sapiens, UniProt Q9Y603 1-341); details: protein: recombinant; tags: N-terminal GST; dsDNA, one strand shown
# T5 sequence: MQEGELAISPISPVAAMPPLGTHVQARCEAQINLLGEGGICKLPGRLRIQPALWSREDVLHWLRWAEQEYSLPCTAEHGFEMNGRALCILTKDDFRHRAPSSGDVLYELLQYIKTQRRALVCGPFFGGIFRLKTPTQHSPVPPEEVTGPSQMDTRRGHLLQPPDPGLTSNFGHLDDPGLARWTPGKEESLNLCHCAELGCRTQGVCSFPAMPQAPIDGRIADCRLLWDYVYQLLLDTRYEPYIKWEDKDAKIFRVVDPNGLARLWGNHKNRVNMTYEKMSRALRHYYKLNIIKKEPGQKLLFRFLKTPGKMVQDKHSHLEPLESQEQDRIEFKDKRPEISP
# Outline: as §1
# [10] = target: ELF1 (Homo sapiens, UniProt P32519 1-619); details: protein: recombinant; tags: N-terminal GST; dsDNA, one strand shown
# Outline: as §1
# [11] = target: T6, EHF (Homo sapiens, UniProt Q9NZC4 1-300); details: protein: recombinant; tags: N-terminal GST; dsDNA, one strand shown
# T6 sequence: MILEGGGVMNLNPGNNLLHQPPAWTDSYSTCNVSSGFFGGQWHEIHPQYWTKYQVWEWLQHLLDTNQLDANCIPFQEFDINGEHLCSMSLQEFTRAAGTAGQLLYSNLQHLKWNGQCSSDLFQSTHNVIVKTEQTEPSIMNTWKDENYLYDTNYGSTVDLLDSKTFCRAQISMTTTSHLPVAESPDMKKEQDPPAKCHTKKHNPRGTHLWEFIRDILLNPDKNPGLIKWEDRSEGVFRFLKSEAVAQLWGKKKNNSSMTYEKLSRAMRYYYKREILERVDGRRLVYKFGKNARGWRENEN
# Outline: as §1
# [12] = target: T7, ELK3 (Homo sapiens, UniProt P41970 1-407); details: protein: recombinant; tags: N-terminal GST; dsDNA, one strand shown
# T7 sequence: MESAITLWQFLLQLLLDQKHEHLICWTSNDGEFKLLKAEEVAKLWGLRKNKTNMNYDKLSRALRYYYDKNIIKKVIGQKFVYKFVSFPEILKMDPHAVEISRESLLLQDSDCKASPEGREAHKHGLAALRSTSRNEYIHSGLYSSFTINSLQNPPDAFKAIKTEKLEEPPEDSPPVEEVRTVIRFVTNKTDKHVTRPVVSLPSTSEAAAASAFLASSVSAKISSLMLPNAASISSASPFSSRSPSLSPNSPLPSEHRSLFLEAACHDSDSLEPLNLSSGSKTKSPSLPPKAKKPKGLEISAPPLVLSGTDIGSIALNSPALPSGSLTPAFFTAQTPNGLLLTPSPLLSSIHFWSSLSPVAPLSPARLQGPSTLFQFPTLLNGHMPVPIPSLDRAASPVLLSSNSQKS
# Outline: as §1
# [13] = target: T8, ELF3 (Homo sapiens, UniProt P78545 1-371); details: protein: recombinant; tags: N-terminal GST; dsDNA, one strand shown
# T8 sequence: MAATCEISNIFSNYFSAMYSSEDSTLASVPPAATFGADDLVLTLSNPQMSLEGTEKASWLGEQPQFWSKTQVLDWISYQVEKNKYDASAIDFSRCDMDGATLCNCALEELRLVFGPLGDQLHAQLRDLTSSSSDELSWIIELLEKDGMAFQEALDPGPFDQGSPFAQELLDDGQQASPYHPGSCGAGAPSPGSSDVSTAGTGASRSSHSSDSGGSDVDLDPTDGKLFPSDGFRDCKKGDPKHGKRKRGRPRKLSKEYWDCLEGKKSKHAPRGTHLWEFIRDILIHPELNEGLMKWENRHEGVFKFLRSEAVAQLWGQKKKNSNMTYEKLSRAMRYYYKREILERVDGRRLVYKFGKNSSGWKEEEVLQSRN
# Outline: as §1
# [14] = target: ETV6 (Homo sapiens, UniProt P41212 1-452); details: protein: recombinant; tags: N-terminal GST; dsDNA, one strand shown
# Outline: as §1
# Chain of HSF1 (Q00613 whole entry, the tested form may be a part): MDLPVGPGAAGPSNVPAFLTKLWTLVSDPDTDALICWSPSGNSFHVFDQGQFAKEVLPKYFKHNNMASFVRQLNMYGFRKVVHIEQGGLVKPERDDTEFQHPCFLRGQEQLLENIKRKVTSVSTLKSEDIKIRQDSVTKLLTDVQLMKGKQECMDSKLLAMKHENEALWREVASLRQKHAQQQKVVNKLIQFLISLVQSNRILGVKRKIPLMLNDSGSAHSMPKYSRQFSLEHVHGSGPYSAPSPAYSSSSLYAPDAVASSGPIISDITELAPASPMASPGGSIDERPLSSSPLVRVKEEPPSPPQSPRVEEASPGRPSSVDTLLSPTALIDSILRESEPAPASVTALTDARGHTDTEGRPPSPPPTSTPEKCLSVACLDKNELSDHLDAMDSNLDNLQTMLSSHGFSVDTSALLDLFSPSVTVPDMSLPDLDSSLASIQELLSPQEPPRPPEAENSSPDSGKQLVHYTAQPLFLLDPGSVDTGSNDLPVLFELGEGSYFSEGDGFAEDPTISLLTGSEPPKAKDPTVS
# Chain of ELF4 (Q99607 whole entry): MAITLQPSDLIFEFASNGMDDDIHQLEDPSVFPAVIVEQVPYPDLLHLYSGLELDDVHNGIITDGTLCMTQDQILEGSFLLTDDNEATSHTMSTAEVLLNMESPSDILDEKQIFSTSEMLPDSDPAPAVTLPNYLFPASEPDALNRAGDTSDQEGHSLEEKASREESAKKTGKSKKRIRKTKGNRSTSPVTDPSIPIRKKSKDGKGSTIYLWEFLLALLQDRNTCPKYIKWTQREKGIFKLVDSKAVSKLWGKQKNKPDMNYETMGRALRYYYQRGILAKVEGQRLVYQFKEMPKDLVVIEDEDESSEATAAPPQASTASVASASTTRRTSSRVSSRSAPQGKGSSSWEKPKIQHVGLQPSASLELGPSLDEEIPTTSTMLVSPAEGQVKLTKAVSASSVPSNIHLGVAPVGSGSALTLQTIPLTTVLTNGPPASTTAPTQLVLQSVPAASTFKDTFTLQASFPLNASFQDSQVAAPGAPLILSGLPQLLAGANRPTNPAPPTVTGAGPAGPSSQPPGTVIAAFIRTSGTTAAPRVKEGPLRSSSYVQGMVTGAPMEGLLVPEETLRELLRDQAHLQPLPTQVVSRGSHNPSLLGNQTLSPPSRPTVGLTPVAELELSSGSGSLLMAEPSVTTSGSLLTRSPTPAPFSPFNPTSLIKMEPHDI
# Chain of CRX (O43186 whole entry): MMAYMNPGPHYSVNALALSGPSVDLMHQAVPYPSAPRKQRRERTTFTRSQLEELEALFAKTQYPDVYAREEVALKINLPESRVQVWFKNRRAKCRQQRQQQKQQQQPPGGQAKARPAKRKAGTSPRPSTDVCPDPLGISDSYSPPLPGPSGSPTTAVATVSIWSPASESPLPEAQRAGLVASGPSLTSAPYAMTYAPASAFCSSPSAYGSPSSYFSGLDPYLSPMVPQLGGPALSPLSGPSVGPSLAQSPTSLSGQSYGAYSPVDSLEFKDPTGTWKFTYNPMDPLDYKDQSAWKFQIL
# Chain of ETV1 (P50549 whole entry): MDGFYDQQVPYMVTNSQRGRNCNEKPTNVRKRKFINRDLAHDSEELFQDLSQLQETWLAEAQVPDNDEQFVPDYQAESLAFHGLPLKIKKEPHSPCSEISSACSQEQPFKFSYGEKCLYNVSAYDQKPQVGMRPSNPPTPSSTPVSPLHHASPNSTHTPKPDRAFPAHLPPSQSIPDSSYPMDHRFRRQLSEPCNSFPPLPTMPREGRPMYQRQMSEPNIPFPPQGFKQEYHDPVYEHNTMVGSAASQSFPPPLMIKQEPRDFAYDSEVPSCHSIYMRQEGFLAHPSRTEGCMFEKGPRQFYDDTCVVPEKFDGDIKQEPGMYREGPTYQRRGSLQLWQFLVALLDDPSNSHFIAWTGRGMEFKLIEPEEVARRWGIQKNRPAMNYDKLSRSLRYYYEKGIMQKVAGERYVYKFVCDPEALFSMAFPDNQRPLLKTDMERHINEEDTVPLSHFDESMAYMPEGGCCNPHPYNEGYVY
# Chain of ELF1 (P32519 whole entry): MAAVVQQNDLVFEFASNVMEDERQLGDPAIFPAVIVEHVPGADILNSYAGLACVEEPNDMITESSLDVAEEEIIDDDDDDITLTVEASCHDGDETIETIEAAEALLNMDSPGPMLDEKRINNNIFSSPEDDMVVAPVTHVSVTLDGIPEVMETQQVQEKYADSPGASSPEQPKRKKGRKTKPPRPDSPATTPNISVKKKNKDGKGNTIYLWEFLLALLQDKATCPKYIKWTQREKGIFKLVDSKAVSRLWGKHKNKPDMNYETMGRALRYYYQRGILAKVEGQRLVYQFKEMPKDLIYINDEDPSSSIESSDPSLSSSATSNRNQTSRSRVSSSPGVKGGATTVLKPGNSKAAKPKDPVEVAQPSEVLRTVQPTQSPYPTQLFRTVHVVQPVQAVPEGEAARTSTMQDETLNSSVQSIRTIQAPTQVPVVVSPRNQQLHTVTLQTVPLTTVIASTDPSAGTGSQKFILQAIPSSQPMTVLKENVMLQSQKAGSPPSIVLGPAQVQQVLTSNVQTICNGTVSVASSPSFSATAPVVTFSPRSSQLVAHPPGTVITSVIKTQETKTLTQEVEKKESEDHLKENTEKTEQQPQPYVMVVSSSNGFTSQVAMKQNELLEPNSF
# Chain of ETV6 (P41212 whole entry): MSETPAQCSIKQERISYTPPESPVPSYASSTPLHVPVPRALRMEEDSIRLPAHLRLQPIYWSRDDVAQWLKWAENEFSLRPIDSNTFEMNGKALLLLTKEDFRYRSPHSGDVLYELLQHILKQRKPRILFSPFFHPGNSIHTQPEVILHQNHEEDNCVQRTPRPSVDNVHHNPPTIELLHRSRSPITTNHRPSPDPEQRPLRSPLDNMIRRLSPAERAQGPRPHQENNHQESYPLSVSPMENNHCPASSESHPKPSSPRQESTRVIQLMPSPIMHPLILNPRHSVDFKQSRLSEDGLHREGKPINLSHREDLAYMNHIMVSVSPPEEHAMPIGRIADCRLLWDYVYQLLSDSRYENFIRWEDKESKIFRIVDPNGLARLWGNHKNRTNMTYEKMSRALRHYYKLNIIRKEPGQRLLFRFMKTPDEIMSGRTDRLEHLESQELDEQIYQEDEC
sequence,measurement,setting,value
AGGGTT,binding signal,[1],"1.02 fold enrichment (6-mer frequency, TF over GST control)"
same,binding signal,[2],"1.03 fold enrichment (6-mer frequency, TF over GST control)"
same,binding signal,[3],"1.14 fold enrichment (6-mer frequency, TF over GST control)"
same,binding signal,[4],"1.03 fold enrichment (6-mer frequency, TF over GST control)"
same,binding signal,[5],"1.06 fold enrichment (6-mer frequency, TF over GST control)"
same,binding signal,[6],"1.01 fold enrichment (6-mer frequency, TF over GST control)"
CCCAGA,binding signal,[1],"1.31 fold enrichment (6-mer frequency, TF over GST control)"
same,binding signal,[3],"1.01 fold enrichment (6-mer frequency, TF over GST control)"
TAGCGC,binding signal,[7],"1.01 fold enrichment (6-mer frequency, TF over GST control)"
same,binding signal,[1],"1.02 fold enrichment (6-mer frequency, TF over GST control)"
same,binding signal,[2],"1.01 fold enrichment (6-mer frequency, TF over GST control)"
same,binding signal,[5],"1.03 fold enrichment (6-mer frequency, TF over GST control)"
same,binding signal,[6],"1.07 fold enrichment (6-mer frequency, TF over GST control)"
same,binding signal,[8],"1.03 fold enrichment (6-mer frequency, TF over GST control)"
ATCGCG,binding signal,[1],"1.09 fold enrichment (6-mer frequency, TF over GST control)"
same,binding signal,[2],"1 fold enrichment (6-mer frequency, TF over GST control)"
same,binding signal,[3],"1 fold enrichment (6-mer frequency, TF over GST control)"
same,binding signal,[9],"1.05 fold enrichment (6-mer frequency, TF over GST control)"
CATTAG,binding signal,[10],"1.05 fold enrichment (6-mer frequency, TF over GST control)"
same,binding signal,[11],"1 fold enrichment (6-mer frequency, TF over GST control)"
same,binding signal,[1],"1.07 fold enrichment (6-mer frequency, TF over GST control)"
same,binding signal,[3],"1.1 fold enrichment (6-mer frequency, TF over GST control)"
same,binding signal,[4],"1.03 fold enrichment (6-mer frequency, TF over GST control)"
same,binding signal,[5],"1.26 fold enrichment (6-mer frequency, TF over GST control)"
same,binding signal,[8],"1.01 fold enrichment (6-mer frequency, TF over GST control)"
GAATGA,binding signal,[10],"1 fold enrichment (6-mer frequency, TF over GST control)"
same,binding signal,[12],"1.02 fold enrichment (6-mer frequency, TF over GST control)"
same,binding signal,[1],"1.15 fold enrichment (6-mer frequency, TF over GST control)"
same,binding signal,[2],"1 fold enrichment (6-mer frequency, TF over GST control)"
same,binding signal,[4],"1.11 fold enrichment (6-mer frequency, TF over GST control)"
same,binding signal,[13],"1.07 fold enrichment (6-mer frequency, TF over GST control)"
same,binding signal,[14],"1.02 fold enrichment (6-mer frequency, TF over GST control)"
